ANO1 activ = activates or potentiates the mouse TMEM16A chloride channel; Q8BHY3; HEK293 TMEM16A/YFP-H148Q/I152L, iodide quench fluorescence; active compounds read low; B-score at 10 µM; 340,000 tested, 0.3% active;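 active = fluorescence-ratio B-score plate-corrected deviation score at least 3 library SD below zero, with starting fluorescence score within 5 deviations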;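 also: channel opened by trigger with iodide after compound preincubation; score built on the fluorescence ratio of max minus min over baseline; more negative score means more quench and so TMEM16A activation or potentiation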
NTR1 ag = NTR1 (human) agonism; NTR1-U2OS beta-arrestin-GFP spot imaging, agonist mode; P30989; AID 493036; 330,000 tested, 0.17% active; activation, % at 20 µM;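 active = activation at or above 40% of the spot to cytoplasm intensity ratio, with at least 20 cells analyzed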;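 also: 0% = DMSO without peptide and 100% = 100 nM NTR1 peptide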
Target sequence (P30989 whole entry, looked up): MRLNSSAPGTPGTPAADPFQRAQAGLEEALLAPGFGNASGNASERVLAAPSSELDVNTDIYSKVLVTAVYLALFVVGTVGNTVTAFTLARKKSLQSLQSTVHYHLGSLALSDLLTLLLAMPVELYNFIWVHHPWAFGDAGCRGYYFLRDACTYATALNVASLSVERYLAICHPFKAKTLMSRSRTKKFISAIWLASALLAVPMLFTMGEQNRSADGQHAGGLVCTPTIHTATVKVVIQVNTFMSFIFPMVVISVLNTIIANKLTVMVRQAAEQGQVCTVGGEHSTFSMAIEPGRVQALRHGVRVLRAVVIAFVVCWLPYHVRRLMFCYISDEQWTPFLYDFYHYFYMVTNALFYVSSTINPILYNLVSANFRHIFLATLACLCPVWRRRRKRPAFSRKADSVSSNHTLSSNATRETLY
M1 ag parental = nonselective activator or artifact in parental CHO-K1 cells; Fluo-8 calcium fluorescence; scaled to maximal ATP response, vehicle zero; activation, % at 3 µM; 360,000 tested, 0.48% active; in the data active = activation above about 15%;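 also: untransfected CHO-K1 host cells lacking M1 receptor as counterscreen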
CHO-K1 Ca PAM = nonselective activator or artifact in parental CHO-K1 calcium assay. 360,000 tested, 0.02% active. activation, % at 3 µM. ATP EC20, Fluo-8 calcium fluorescence; 0% at ATP EC20, 100% at ATP max;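 active = activation above the run cutoff, the mean activation of all test compounds plus 3 SD, cut at about 40% in these data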;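 also: peak over basal fluorescence ratio in a 140 s read after ATP addition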
CHO-K1 Ca antag = counter-screen for M1 antagonists: effect in parental CHO-K1 cells | 360,000 tested, 0.6% active | ATP-induced calcium, Fluo-8 fluorescence | AID 602250 | inhibition, % at 3 µM;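 active = inhibition above a per-plate cutoff, the plate's mean sample inhibition plus 3 SD, cut at about 24% in these data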;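 also: 0% = DMSO plus EC80 ATP and 100% = DMSO alone without ATP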
ANO1 block = mouse TMEM16A channel inhibition, primary screen. HEK293 TMEM16A/YFP iodide influx fluorescence, ionomycin. normalized B-score (activity score, 25-100; higher = stronger inhibition) at 10 µM. 310,000 tested, 1.2% active. AID 588511;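 active = ratio plate-corrected score three or more library SD toward inhibition, starting fluorescence score within five deviations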;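 also: score derived from kinetic fluorescence span divided by baseline fluorescence per well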
An asterisk follows results filed as active; i = inactive; / = no result shown; ! = not active in a repeat. Only some compounds are listed: those with a hit (about 2.2% of all), similar ones and a draw of the others.

SMILES | ANO1 activ | NTR1 ag | M1 ag parental | CHO-K1 Ca PAM | CHO-K1 Ca antag | ANO1 block
NC(=O)c1cnc(Cc2c[nH]c3ccccc23)c(I)c1 | / | / | 8 | 8 | -8 | /
COC(=O)[C@]12CCCCC=C1N(Cc1ccc(Cl)cc1Cl)C(=O)[C@H](CC(=O)N1CCN(C(=O)c3ccco3)CC1)C2 | / | / | 4 | 4 | 10 | /
COC(=O)c1ccc(CNC(=O)COC(=O)/C=C/c2cc(OC)c(OC)c(OC)c2)cc1 | i | -1 | 0 | 18 | -12 | /
COc1ccc2nc3ccccc3[n+]([O-])c2c1 | -10* | / | 4 | 23 | -10 | /
CC1(CCc2ccc3c(c2)OCO3)NC(=O)c2ccccc2N1 (stereo unspecified) | i | 0 | 1 | 22 | -7 | i
Cc1nc(NC(=O)CSc2ccc(-c3nc4ccccc4[nH]3)cn2)sc1C | i | 20 | 16* | 5 | 4 | i
COc1ccc(C(=O)Cn2nnc(-c3ccccc3NC(=O)c3ccco3)n2)cc1 | -11* | 7 | 1 | 10 | -4 | i
CCN(C1CCCCC1)S(=O)(=O)c1ccc(S(=O)(=O)NCc2ccncc2)cc1 | i | 0 | 18* | -6 | -15 | i
O=C(C[n+]1cc(-c2ccc(Cl)cc2)n2c1CCC2)Nc1nc(-c2ccc(F)cc2)cs1 | i | 2 | 18* | 12 | 4 | i
FC(F)(F)c1nnc(Nc2ccc(Cl)cc2)s1 | i | 1 | 11 | 0 | -2 | i
COc1cc(OC)cc(C2=Cc3ccc(OC)cc3C(CC(C)=O)N2c2ccc(C#CC3(O)CCCCC3)cc2)c1 (stereo unspecified) | / | / | 1 | 28 | -13 | /
COc1ccc(/C=C2\SC(=O)NC2=S)cc1OC | i | -2 | 21* | 12 | 11 | i
CCOC(=O)c1c(NC(C)=O)sc2c1CCCNC2=O | i | 1 | 0 | -10 | 26* | i
Cc1nc(Nc2ccccc2)sc1C(=O)c1ccccc1 | i | 5 | 0 | -9 | -3 | i
CCn1c(=O)n(CC(=O)Nc2ccc(F)cc2)c(=O)c2ccccc21 | i | 2 | 0 | -13 | 29* | i
CCCn1c(C)cc(C(=O)COc2ccc(C)nc2[N+](=O)[O-])c1C | i | 1 | 13 | 24 | 1 | i
CCOC(=O)c1c(C)n(C)c2cc(-c3ccc(C)cc3)c(O)cc12 | i | 0 | 0 | -16 | 28* | i
CC(C)Cc1ccc(C(C)C(=O)Nc2nccs2)cc1 (stereo unspecified) | i | 2 | 17* | 22 | 8 | i
Clc1cccc(CN2CCc3c([nH]c4ccccc34)C2)c1 | i | 6 | 0 | 1 | 1 | i
COc1ccc2nc3c(cc2c1)c(NC(=O)CC(C)C)nn3CC(C)C | i | 0 | 0 | -3 | 8 | i
N#Cc1ccc(C(=O)N2CCC3CC2c2cc(N4CCCCC4)ccc23)cc1 (stereo unspecified) | / | / | 3 | 14 | -11 | /
Cc1c(C(=O)NCc2ccc(F)cc2)sc(=O)n1Cc1ccccc1 | / | / | 3 | -5 | 4 | /
CC1(c2nc3ccccc3[nH]2)CCC2=Nc3ccccc3CN21 (stereo unspecified) | / | / | 8 | 0 | 3 | /
COc1ccccc1Cn1c(=O)oc2ccc(C)cc21 | i | 0 | -1 | -9 | 5 | i
CCOC(=O)c1sc(S(C)(=O)=O)c2c1CCc1conc1-2 | i | -1 | 0 | -9 | 36* | i
SMILES | ANO1 activ | NTR1 ag | M1 ag parental | CHO-K1 Ca PAM | CHO-K1 Ca antag | ANO1 block
NC(=O)C1(N2CCCCC2)CCN(C(=O)Nc2ccccc2C(F)(F)F)CC1 | / | 2 | / | / | / | 100*
COC(=O)c1cc(S(=O)(=O)N2CCC(c3cc(OC)ccc3OC)C2)c[nH]1 (stereo unspecified) | i | 0 | 16* | -7 | 10 | i
CCOc1ccc(C(=O)/C=C/c2cn(CN3CCN(C)CC3)c3ccccc23)cc1 | i | 49* | 0 | -4 | -13 | i
CCC1(CC)Cc2ccccc2C(N)=C1C#N | -53* | 2 | 0 | 17 | -12 | i
COc1ccc(C(=O)N2CCc3cc(OC)c(OC)cc3C2c2ccc(OC)c(OC)c2)cc1 (stereo unspecified) | i | 0 | 0 | -8 | 24* | i
CC(C)(C)c1ccc(C(=O)N2CCC2(C)C(=O)NCc2cccs2)cc1 (stereo unspecified) | / | / | 5 | -9 | 0 | /
CC[n+]1c(/C=C/c2ccc(OC)c(OC)c2)ccc2ccccc21 | i | 1 | 1 | 12 | -2 | i
CCC(C)C(NS(=O)(=O)c1ccc(C)cc1)C(=O)Oc1ccc2c3c(c(=O)oc2c1)CCC3 (stereo unspecified) | i | 8 | 4 | 49* | -27 | i
CCCCc1ccc(NC(=S)NCc2cccc(OC)c2)cc1 | i | 3 | 0 | 12 | -1 | 100*
CC(Oc1ccc(F)cc1)C(=O)Nc1ccc(N2CCOCC2)cc1N1CCOCC1 (stereo unspecified) | i | 0 | 0 | -13 | -6 | i
COc1ccccc1NC(=O)CSc1nnc(COc2ccc(Cl)cc2)n1Cc1ccco1 | i | 5 | 2 | 7 | -9 | i
CCC(=O)Nc1ccc(-c2cc3ccccc3oc2=O)cc1 | i | 0 | -1 | -16 | 25* | i
CC1=C(C(=O)N(C(C)C)C(C)C)CC(CC(=O)NCc2ccco2)C(=O)N1CCCN1CCCC1=O (stereo unspecified) | / | / | 3 | -4 | 8 | /
O=C(Cc1ccc(F)cc1)N/N=C/c1ccccn1 | i | -2 | 1 | 26 | -5 | i
CCOc1ccc(S(=O)(=O)Nc2ccc(F)cc2)c(C)c1C | i | 3 | 3 | 0 | -18 | 25*
CCN1CCN(CC(O)COc2ccc(Cl)cc2)CC1 (stereo unspecified) | i | 0 | 0 | 17 | -19 | i
O=C(O)c1ccc(N=Nc2c(O)[nH]c3cc(Cl)ccc23)cc1 | i | 1 | 1 | -9 | -10 | i
N#C/C(=C\c1cccn1S(=O)(=O)c1cccc([N+](=O)[O-])c1)S(=O)(=O)c1ccc(F)cc1 | / | / | 0 | 19 | -8 | /
O=C1c2ccccc2C(c2nnnn2-c2ccc3c(c2)OCCO3)N1CCOc1ccccc1 (stereo unspecified) | / | / | 1 | -5 | 3 | /
COc1ccc(/C(N)=N/OC(=O)CSc2ccc(C)cc2)cc1 | i | 4 | 1 | 20 | -9 | 100*
Cn1c(CSCc2ccc(Cl)cc2)nnc1SCC(=O)Nc1nccs1 | i | 11 | 4 | 18 | -9 | i
COc1ccc(NC(=O)N(C)C[C@@H]2Oc3cc(C#CCN(C)C)ccc3S(=O)(=O)N([C@H](C)CO)C[C@H]2C)cc1 | / | / | 0 | 20 | -7 | /

High-throughput results: PubChem BioAssay, several laboratories
